Laboratory results: PubChem BioAssay AID1159580 (chemical genetic matrix, 2015)
The campaign covered roughly 5,500 compounds. About 2,000 (36%) were called active. Roughly 18% stayed inconclusive and do not appear here. Rule as the data show it: active = normalized growth mostly below about 0.91 (no sharp cut-off); inconclusive = no clear call, values can overlap the other calls; inactive = mostly above about 0.92. Some of the results follow.

Experiment: chemical genetic growth profiling, strain panel (AID 1159580);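 also: tested at 20 µM; growth read once vehicle control cultures reached saturation at 30 °C; 1 = growth at the plate median or of vehicle wells; lower values mean less growth of the strain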
Details: S. cerevisiae deletion strains, growth OD

Measured: normalized growth

COC(=O)c1cnn(-c2c(Cl)cccc2Cl)c1C=C(C#N)C#N
active: locus YLR113W, strain HOG1, active compounds read low 0.748 | locus YPL256C, strain CLN2, active compounds read low 0.781
inactive: locus YAR019C, strain CDC15, active compounds read low 0.939 | locus YBL105C, strain PKC1, active compounds read low 0.957 | locus YBR135W, strain CKS1, active compounds read low 0.954 | locus YBR136W, strain MEC1, active compounds read low 0.952 | locus YBR160W, strain CDC28, active compounds read low 0.955 | locus YDL017W, strain CDC7, active compounds read low 0.953 | locus YDL028C, strain MPS1, active compounds read low 0.946 | locus YDL101C, strain DUN1, active compounds read low 0.944 | locus YDL108W, strain KIN28, active compounds read low 0.961 | locus YDL132W, strain cdc53, active compounds read low 0.942 | locus YDL214C, strain PRR2, active compounds read low 0.966 | locus YDR052C, strain DBF4, active compounds read low 0.948 | locus YDR054C, strain cdc34, active compounds read low 0.943 | locus YDR226W, strain ADK1, active compounds read low 0.956 | locus YDR477W, strain SNF1, active compounds read low 0.972 | locus YER123W, strain YCK3, active compounds read low 0.954 | locus YER133W, strain GLC7, active compounds read low 0.922 | locus YFL009W, strain cdc4, active compounds read low 0.936 | locus YFL029C, strain CAK1, active compounds read low 0.954 | locus YFR003C, strain YPI1, active compounds read low 0.95 | locus YFR019W, strain FAB1, active compounds read low 0.966 | locus YFR028C, strain CDC14, active compounds read low 0.949 | locus YGR040W, strain KSS1, active compounds read low 0.944 | locus YGR052W, strain FMP48, active compounds read low 0.93 | locus YGR092W, strain DBF2, active compounds read low 0.912 | locus YHR079C, strain IRE1, active compounds read low 0.775 | locus YHR082C, strain KSP1, active compounds read low 1.1 | locus YHR205W, strain SCH9, active compounds read low 1 | locus YIL147C, strain SLN1, active compounds read low 0.947 | locus YJL095W, strain BCK1, active compounds read low 0.782 | locus YJL128C, strain PBS2, active compounds read low 0.969 | locus YJL157C, strain FAR1, active compounds read low 0.962 | locus YJR016C, strain ILV3, active compounds read low 0.955 | locus YJR066W, strain TOR1 (second series), active compounds read low 0.964 | locus YJR066W, strain TOR1, active compounds read low 1.08 | locus YKL048C, strain ELM1, active compounds read low 0.922 | locus YKL067W, strain YNK1, active compounds read low 0.955 | locus YKL101W, strain HSL1, active compounds read low 0.958 | locus YKL193C, strain SDS22, active compounds read low 0.949 | locus YKL203C, strain TOR2, active compounds read low 1.03 | locus YLR133W, strain CKI1, active compounds read low 0.968 | locus YLR403W, strain SFP1, active compounds read low 0.975 | locus YML070W, strain DAK1, active compounds read low 0.961 | locus YMR001C, strain CDC5, active compounds read low 0.953 | locus YMR205C, strain PFK2 (second series), active compounds read low 0.975 | locus YMR277W, strain FCP1, active compounds read low 0.949 | locus YNL006W, strain LST8, active compounds read low 0.955 | locus YNL020C, strain ARK1, active compounds read low 0.969 | locus YNL161W, strain CBK1, active compounds read low 0.94 | locus YNL183C, strain NPR1, active compounds read low 0.863 | locus YNL207W, strain RIO2, active compounds read low 0.95 | locus YNL222W, strain SSU72, active compounds read low 0.966 | locus YNL307C, strain MCK1 (second series), active compounds read low 0.986 | locus YOL078W, strain AVO1, active compounds read low 0.946 | locus YOL136C, strain PFK27, active compounds read low 0.969 | locus YOR061W, strain CKA2, active compounds read low 0.95 | locus YOR119C, strain RIO1, active compounds read low 0.961 | locus YOR231W, strain MKK1, active compounds read low 0.797 | locus YOR329C, strain SCD5, active compounds read low 0.947 | locus YPL031C, strain PHO85, active compounds read low 0.948 | locus YPL153C, strain RAD53, active compounds read low 0.938 | locus YPL204W, strain HRR25, active compounds read low 0.956 | locus YPL209C, strain IPL1, active compounds read low 0.954 | locus YPR025C, strain CCL1, active compounds read low 0.942 | locus YPR106W, strain ISR1, active compounds read low 0.942 | locus YPR111W, strain DBF20, active compounds read low 0.953 | strain NNK1, active compounds read low 0.969 | strain TSCII, active compounds read low 0.943
